Rows were chosen to be rich in hits. Some 3.9% of all compounds tested hit in one or more screens of this group.
SARS 3CLpro inh: SARS-CoV 3CLpro protease inhibition; P0C6X7; recombinant SARS-CoV 3CLpro, quenched FRET peptide cleavage; inhibition, % at 6 µM; hit rate 0.14% among 290,000; AID 1706; in the data active means inhibition above about 12%
GDH-TPI counter-1: counter-screen for M. tuberculosis FBA inhibitors: GDH-TPI coupled enzymes; GDH-TPI coupled enzyme counterscreen, NADH absorbance; inhibition, % at 4.8 µM; hit rate 1.2% among 360,000; in the data active means inhibition above about 30%;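 further: 0% = DMSO wells and 100% = wells lacking the enzyme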
FBA Mtb inh: Mtb fructose-bisphosphate aldolase inhibition; P9WQA3; purified M. tuberculosis FBA, fluorescence read-out; inhibition, % at 1 µM; hit rate 2.3% among 360,000;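 further: 0% = vehicle and 100% = reference inhibitor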
Target sequence (P9WQA3 whole entry, looked up): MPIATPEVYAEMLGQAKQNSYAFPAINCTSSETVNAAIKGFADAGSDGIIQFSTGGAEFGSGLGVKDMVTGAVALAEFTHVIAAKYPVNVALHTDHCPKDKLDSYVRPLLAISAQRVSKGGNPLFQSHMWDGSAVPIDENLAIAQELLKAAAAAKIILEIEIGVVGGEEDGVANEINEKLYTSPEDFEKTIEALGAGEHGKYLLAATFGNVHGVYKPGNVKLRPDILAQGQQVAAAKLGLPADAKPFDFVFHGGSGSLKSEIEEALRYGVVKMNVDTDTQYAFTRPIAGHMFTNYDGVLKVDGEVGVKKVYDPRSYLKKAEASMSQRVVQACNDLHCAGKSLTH
BH1578 lux ind: inducers of Vibrio cholerae quorum light production without autoinducers | V. cholerae BH1578 lux reporter, luminescence, 6 h | activation, % at 18.7 µM | hit rate 0.16% among 350,000; in the data active means activation mostly above about 9.7%, no sharp cut-off
PrPC TRFRET: cell surface PrPC inhibition, primary TR-FRET screen; AID 720596; inhibition, % at 13.8 µM; TR-FRET read-out; hit rate 0.43% among 370,000; P04156; in the data active means inhibition above about 24%; further: 0% = median of the test wells and 100% = reference compound wells
Mtb FBA inh conf: confirmation of M. tuberculosis fructose-bisphosphate aldolase inhibitors. shares compounds with FBA Mtb inh. purified M. tuberculosis FBA, fluorescence read-out. inhibition, % at 1 µM. hit rate 78% among 5,600;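 further: 0% = vehicle wells and 100% = reference inhibitor wells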
GDH-TPI counter-2: GDH-TPI inhibition counter-screen for FBA inhibitors | shares compounds with FBA Mtb inh | GDH-TPI coupled enzyme counterscreen, fluorescence | inhibition, % at 1 µM | hit rate 81% among 5,600; in the data active means inhibition above about 10%
* = called active by the depositor; i = inactive; · = no result shown; + = active, no number. Unless noted, no stated cut-off is given here; in the data, active means inhibition above about 27%; inactive means the rest.

SMILES	SARS 3CLpro inh	GDH-TPI counter-1	FBA Mtb inh	BH1578 lux ind	PrPC TRFRET	Mtb FBA inh conf	GDH-TPI counter-2
CN1C[C@@H]2[C@@H]3C(=O)N(Cc4ccccc4)C(=O)[C@@H]3[C@](Cc3ccccc3)(C1=O)N2C(=O)c1ccc(Cl)cc1	·	-10.0	-3.9	i	-3.3	·	·
CCS(=O)(=O)N1CCc2nc(-c3ccccc3)sc2C1	3.0	-13.0	8.0	-5.6	-1.8	·	·
C[C@H]1CN([C@@H](C)CO)C(=O)c2cc(Br)cnc2O[C@H]1CN(C)Cc1ccc(Oc2ccccc2)cc1	·	-9.3	1.8	i	-1.3	·	·
Cc1cc(C)cc(Oc2coc3c(CN(C)C)c(O)ccc3c2=O)c1	2.8	22.2	91.9*	-0.7	4.0	77.3*	67.5*
CCC(=O)Nc1c(C#N)c2nc3ccccc3nc2n1-c1ccc(C)cc1	·	11.3	37.6*	-2.1	3.0	80.0*	84.2*
COC(=O)Cc1ccc(NC(=S)NCCSc2ccc(Cl)cc2)cc1	2.0	-1.6	3.4	-0.3	2.3	·	·
COc1ccc(OC)c(/C=N/NC(=O)CC(=O)NCc2ccccc2)c1	0.4	-3.5	29.3*	0.2	-9.5	111.2*	103.2*
CCOC(=O)c1nc2cc3n(c(C)c-2c1C)C(C)C(C)=C3C (stereo unspecified)	-6.5	2.6	36.9*	i	-10.6	63.5*	50.0*
CCCCCCn1c(-c2cccs2)n[nH]c1=S	5.2	183.3*	47.7*	-4.5	-1.3	-3.8	-7.4
CN1CCc2c1nc1ccccc1c2N=C1CCCN1Cc1ccccc1	2.9	10.4	11.6	-0.2	-2.9	·	·
CC(C)COC(=O)c1cc(-c2ccc(/C=N/n3cnnc3)o2)ccc1Cl	-2.2	8.7	-1.4	-1.2	2.8	·	·
Cc1coc2c1c(C)cc1oc(=O)c(CC(=O)NCCCCCC(=O)O)c(C)c12	-2.1	2.1	61.6*	i	-1.1	+	175.0*
CCN(C(=O)COC(=O)c1cccc2ccccc12)c1c(N)n(Cc2ccccc2)c(=O)[nH]c1=O	·	-2.5	7.9	i	7.0	·	·
COc1ccc(-c2cnnn2-c2ccc(NC(=O)/C=C/c3ccc(OC)c(OC)c3)cc2)cc1	-1.9	7.6	2.1	-0.4	1.8	·	·
CCOC(=O)c1ccc(NC(=O)C(=O)NCCc2ccc(OC)cc2)cc1	-2.9	-2.5	50.4*	-0.6	-2.9	115.9*	106.3*
CC(C)Oc1ncnc2c1[nH]c1ccccc12	0.2	-6.9	33.5*	i	16.0	165.1*	130.4*
CCn1c2ccccc2c(=O)c2ccccc21	3.1	6.6	87.1*	-0.3	-7.4	5.0	-3.7
CC(C)CCN(CCC(C)C)C(=O)Cc1c(O)c2ccccc2[nH]c1=O	-2.6	14.3	20.3	i	-3.7	·	·
COc1cccc(/C=C/C(=O)OCC(=O)NCCc2ccccc2)c1	1.2	-8.0	27.8*	-0.5	1.3	+	181.7*
CCOc1cc(C2C3=C(CCCC3=O)N(CCC(=O)O)C3=C2C(=O)CCC3)ccc1OS(=O)(=O)c1ccc(C)cc1	1.6	8.6	79.0*	-0.3	-3.7	82.9*	72.0*
CN(C(=O)COC(=O)CCc1c[nH]c2ccccc12)c1ccccc1	·	-2.1	-1.3	i	-3.2	·	·
Nc1ccc2oc3ccccc3c2c1	-3.0	4.7	27.2*	i	6.2	2.1	-8.7
O=C(NC(=S)Nc1cc(Cl)ccc1Cl)c1ccco1	·	1.8	-0.6	-2.6	8.9	·	·
NC(c1csc(Nc2ccc(C(=O)c3ccccc3)cc2)n1)c1ccccc1Cl (stereo unspecified)	·	12.8	2.0	-0.4	19.8	·	·
COc1ccc(-n2nc3ccc(N)cc3n2)cc1Cl	5.0	24.3	63.7*	i	-8.8	50.1*	44.0*
SMILES	SARS 3CLpro inh	GDH-TPI counter-1	FBA Mtb inh	BH1578 lux ind	PrPC TRFRET	Mtb FBA inh conf	GDH-TPI counter-2
CC(C)CN(CC(C)C)c1nc(N)c(C#N)c(CC#N)c1C#N	-7.1	3.5	6.4	1.0	22.6	·	·
Cc1cc(C)cc(NC(=O)CN(C)CC(=O)N(CC(C)C)c2c(N)n(CC(C)C)c(=O)[nH]c2=O)c1	·	2.2	1.0	-0.7	3.8	·	·
O=S(=O)(Nc1ccc(-c2ccc3nncn3n2)cc1)c1ccccc1Cl	·	14.2	3.2	i	-7.8	·	·
CCCC(=O)Nc1ccc(-c2nc3cc(C)ccc3o2)cc1	-4.7	24.9	96.2*	-0.9	4.2	75.7*	76.9*
C#CCn1c(-c2cccs2)nc2ccccc21	5.6	10.4	67.6*	-0.6	-4.0	61.5*	39.3*
Cc1ccc2[nH]c3c(=O)[nH]ncc3c2c1	-1.5	-2.6	10.7	0.6	2.1	·	·
Cc1nc2ccc(NC(=O)N3CCOCC3)cc2s1	1.0	-4.9	0.0	i	0.4	·	·
COc1ccccc1-n1c(=O)[nH]c2c(C(N)=O)nc(C3CCCCC3)nc21	1.4	17.5	27.2*	-0.2	-2.7	+	+
COc1ccc(OC)c(CCNC(=O)c2ccc3c(c2)N(Cc2ccc(F)cc2)CCS3)c1	7.8	0.9	21.7	-0.5	·	·	·
S=c1[nH]nc(-c2c[nH]c3ccccc23)o1	-3.6	2.6	50.0*	-1.6	6.3	0.2	-2.5
Nc1nc(N2CCCCC2)nc2ccccc12	2.0	12.5	30.8*	·	0.0	44.0*	36.9*
NS(=O)(=O)c1ccc(NC(=O)COC(=O)c2cnccn2)cc1	4.9	-0.6	1.3	-0.3	-2.6	·	·
Cc1cc(/C=N/NC(=O)Cn2c3ccccc3c(=O)c3ccccc32)c(C)n1-c1ccc(Cl)cc1	-1.8	8.4	82.8*	-0.2	3.5	143.6*	119.3*
O=S(=O)(Nc1cccc(-c2cn3cccnc3n2)c1)c1ccc(Cl)cc1	4.5	19.8	56.4*	-0.2	9.6	5.6	-7.1
O=C1N2CCCCC1(Sc1ccccc1)CCC2 (stereo unspecified)	·	·	·	·	4.0	·	·
CC1CCN(S(=O)(=O)c2cn(CC(=O)Nc3cccc(C#N)c3)cn2)CC1	-1.8	16.8	38.7*	-0.2	8.0	80.0*	64.9*
CCNC(=O)C1(C)CCN(C(=O)c2c(F)ccc(C)c2F)C1 (stereo unspecified)	·	3.6	-2.7	-0.2	0.5	·	·
Cc1cc(C)nc(/N=C(\NC(=O)C(C)(C)C)Nc2ccccc2)n1	0.1	-11.5	-1.4	-0.5	-3.6	·	·
COc1ccc(-c2c(NC(=O)C(C)C)n(C)c3ccccc3c2=O)cc1	-3.2	16.3	36.7*	-0.4	1.2	+	+
O=C(NCC(=O)N1CCN(S(=O)(=O)c2c(F)cccc2F)CC1)c1ccccc1F	·	5.5	2.2	i	2.3	·	·
Cc1cc(OC(=O)c2cccs2)c2c3c(c(=O)oc2c1)CCCC3	0.5	4.2	5.0	-0.2	9.4	·	·
CCOc1ccc(S(=O)(=O)N2CCC(C(=O)NCCN3CCOCC3)CC2)cc1C	2.3	5.2	-0.9	-0.1	5.4	·	·
Cc1ccc(C(=O)N2CCN(c3ccc(N4CCOCC4)nn3)CC2)cc1	·	-6.5	37.4*	-1.4	-9.9	+	+

Screens: PubChem BioAssay, several laboratories
